Compound activity (PubChem)
Only some compounds are listed: those with a hit (about 2.4% of all), similar ones and a draw of the others.
A3G deaminase: APOBEC3G (human) deaminase inhibition; Q9HC16; recombinant A3G, ssDNA deamination FAM/TAMRA fluorescence; inhibition, % at 20 µM; 330,000 tested, 0.28% active; AID 493012;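 active means inhibition of at least 40% at 20 µM, with no more than 30% in the related APOBEC3A deaminase screen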;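 further: plate controls were DMSO wells with A3G for no effect and wells lacking A3G enzyme for full effect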
Target sequence (Q9HC16 whole entry, looked up): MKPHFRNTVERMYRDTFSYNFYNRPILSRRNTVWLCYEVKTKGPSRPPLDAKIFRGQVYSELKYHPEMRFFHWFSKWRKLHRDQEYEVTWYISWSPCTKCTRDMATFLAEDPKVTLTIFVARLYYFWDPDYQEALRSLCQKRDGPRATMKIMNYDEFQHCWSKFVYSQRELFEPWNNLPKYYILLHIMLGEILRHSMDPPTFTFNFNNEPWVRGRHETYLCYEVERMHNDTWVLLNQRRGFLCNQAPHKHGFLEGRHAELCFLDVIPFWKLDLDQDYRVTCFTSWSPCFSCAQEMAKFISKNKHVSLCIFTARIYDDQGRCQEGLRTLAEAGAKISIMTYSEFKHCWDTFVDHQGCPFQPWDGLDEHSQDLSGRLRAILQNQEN
ADAM10 inh: inhibits human ADAM10. O14672. recombinant ADAM10, EDANS/DABCYL FRET peptide cleavage, 3 h. inhibition, % at 7 µM. 370,000 tested, 0.62% active. AID 720582;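 active means inhibition above a per-campaign cutoff equal to the mean of compounds falling between control-based bounds plus 3 SD, cut at about 20% in these data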;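 further: 0% = DMSO wells while the 100% control is not disclosed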
CendR NRP1 mod: alters CendR peptide binding to human NRP-1; AID 602438; FAM-RPARPAR peptide binding to NRP-1, fluorescence polarization; inhibition, % at 25 µM; 360,000 tested, 0.85% active; O14786;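 active means inhibition or corrected inhibition above about 18%, plus a signal ratio from 0.5 to 1.5, limit read from the data, passing the limit was not always enough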
ADAM17 inh: ADAM17 inhibition, QFRET primary screen | 370,000 tested, 0.83% active | AID 720648 | recombinant ADAM17, EDANS/DABCYL FRET peptide cleavage | P78536 | inhibition, % at 6.95 µM;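 active means inhibition above the mean of compounds lying between control limits plus 3 SD, set per campaign, cut at about 8.5% in these data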;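 further: 0% = DMSO-only wells as the low control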
A3A deaminase: blocks human APOBEC3A ssDNA deamination; P31941; recombinant A3A, FAM/TAMRA ssDNA deamination fluorescence; AID 493011; 330,000 tested, 0.41% active; inhibition, % at 20 µM;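 active means at least 40% inhibition at 20 µM here, with at most 30% in a related deaminase screen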;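 further: plate controls were A3A with DMSO for no effect and wells lacking A3A enzyme for full effect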
Target sequence (P31941 whole entry, looked up): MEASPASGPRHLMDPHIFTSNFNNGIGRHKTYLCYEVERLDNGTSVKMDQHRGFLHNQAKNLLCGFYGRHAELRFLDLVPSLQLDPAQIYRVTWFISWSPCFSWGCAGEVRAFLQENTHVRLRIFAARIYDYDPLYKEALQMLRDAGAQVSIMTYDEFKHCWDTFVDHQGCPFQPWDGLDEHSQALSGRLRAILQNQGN
An asterisk follows results filed as active; nt = no result given.

SMILES	A3G deaminase	ADAM10 inh	CendR NRP1 mod	ADAM17 inh	A3A deaminase
O=C(Nc1ccc(F)cc1)OCc1cn(Cc2ccccc2Cl)nn1	nt	5	nt	-1	nt
COC1=CC(=NCl)C=CC1=NCl	nt	nt	54*	nt	nt
O=C1CCCN1CCCNc1nc(NCc2cccs2)nc2ccsc12	nt	-10	26*	-6	nt
COc1ccccc1C(=O)NN(C)C1=NS(=O)(=O)c2ccccc21	-3	-2	20*	0	1
CCCNC(=O)C(Cc1ccccc1)NC(=O)c1ccc(C(C)(C)C)cc1 (stereo not given)	-10	-5	26*	2	0
COc1c(O)cccc1[C@H](O)C1CCN(CCc2ccc(F)cc2)CC1	-14	-7	43*	-1	-6
COC(=O)[C@]12C[C@H](CC(=O)NCCc3ccccc3OC)C(=O)N(Cc3ccco3)C1=C[C@H](C1CCCC1)O[C@@H]2C	nt	6	nt	2	nt
COc1cccc(C(=O)Nc2cccc(C(C)=O)c2)c1	-5	-6	-12	-1	1
CC(C)=CCC/C(C)=C/CNC(=O)C[C@H]1C[C@H](C(=O)N(C(C)C)C(C)C)[C@@]2(C)c3[nH]c4ccc(Cl)cc4c3CCN2C1=O	2	-13	27*	-2	-1
CCCCn1c(-c2cccs2)nc2oc3ccccc3c(=O)c2c1=O	-9	-3	20*	-24	-11
COC(=O)C1=C(C)N(Cc2ccccc2C(F)(F)F)C(=NCc2ccc(OC)cc2)NC1c1ccc(C(F)(F)F)cc1 (stereo not given)	nt	-6	nt	-2	nt
CN(C)CCCN1C(=O)c2cccc3c([N+](=O)[O-])ccc(c23)C1=O	nt	-12	29*	0	nt
CCCN1CCCCC(NC(C)=O)C1=O (stereo not given)	nt	-13	nt	-5	nt
COc1cccc(N2[C@@H](CC(C)=O)c3ccccc3S2(=O)=O)c1	-1	-7	22*	0	-2
CCCC1CCC2(CCCN2CCOC(=O)Nc2ccc(OC)cc2)CC1 (stereo not given)	nt	-6	nt	-2	nt
CC1CCCC(NC(=O)CSc2ncnc3ccccc23)C1C (stereo not given)	-9	-23	-14	-6	-6
Cc1ccc(NC(=O)c2cc(S(=O)(=O)NCCC3=CCCCC3)ccc2F)cc1F	-2	25*	2	10*	4
Cc1c(Cl)c(C(F)(F)F)nn1CC(=O)N1CCSCC1	-2	-2	48*	7	1
O=C1c2ccccc2C(=O)N1CCc1c(-c2[nH]c3ccccc3c2CCN2C(=O)c3ccccc3C2=O)[nH]c2ccccc12	nt	-14	-6	-3	nt
CC(C)(C)OC(=O)NC1CCN(c2nc(-c3ccc(Br)cc3)cs2)CC1	nt	-6	nt	-5	nt
O=C(OCc1nnc(-c2ccc(Cl)cc2)o1)c1ccc(O)cc1	-3	0	29*	3	3
C=CCN1CC(COCc2ccccc2)OCCS1(=O)=O (stereo not given)	nt	-3	nt	-2	nt
Cc1[nH]c2ccccc2c1CC(=O)Nc1ccc(Nc2cccnc2)c(-c2ccc(Oc3ccccc3)cc2)c1	nt	6	nt	2	nt
O=C(Nc1ccc(Cl)c(Cl)c1)c1ccc(Cl)c(Cl)c1	-1	8	-3	1	-2
COc1cc2c(c(OC)c1)C(=O)O[C@H](C)C[C@@H]1O[C@H]1CCCCC(=O)C2	nt	-7	nt	-5	nt
SMILES	A3G deaminase	ADAM10 inh	CendR NRP1 mod	ADAM17 inh	A3A deaminase
O=C(c1cc2ncc(Br)cn2n1)N1CCOCC1	-5	1	-9	-4	10
CC(C)c1ccc(S(=O)(=O)/N=C2\C=C(NS(=O)(=O)c3ccccc3)C(=O)c3ccccc32)cc1	nt	5	31*	3	nt
O=C(COC(=O)Cc1ccc(Cl)cc1Cl)NCCC1=CCCCC1	-3	-4	-12	1	-3
O=C(CNC(=O)c1ccc(Br)cc1)NCC(=O)OCC(=O)c1ccc(F)cc1	4	11	26*	0	3
COc1ccc(-c2ccc3c(n2)CCCN3S(=O)(=O)c2ccc(C#N)cc2)cc1	nt	-54	nt	-10	nt
CCOc1ccc(-n2c(COc3ccccc3)nnc2SCC(=O)Nc2ccc3c(c2)OCCO3)cc1	nt	17	nt	7	nt
CC(=O)Cc1nsc(NC(=O)c2cn(-c3ccccc3)nc2-c2ccc(Br)cc2)n1	1	-10	32*	0	28
CC(NC(=O)C=Cc1ccco1)C(=O)NC(Cc1ccccc1)C(N)=O (stereo not given)	nt	-1	nt	-1	nt
COc1ccc(S(=O)(=O)N2CCN(C)CC2)cn1	1	-1	22*	2	7
COc1ccc(N=C2SCC(=O)N2C)cc1	nt	-3	4	-6	nt
CC(/C=N/n1c(-c2ccccc2)n[nH]c1=S)=C\c1ccco1	36	-3	-36	-3	-2
Cc1nn(CCO)c(N)c1C1(O)C(=O)Nc2c(Cl)cc(Cl)cc21 (stereo not given)	-4	-23	24*	-10	-3
COC(=O)C1(C(=O)OC)NOC2C(=O)N(c3ccc(Cl)cc3Cl)C(=O)C21 (stereo not given)	-7	12	4	11*	-1
O=C(C(=O)N1CCC(CNC(=O)c2cccs2)CC1)c1cc2ccccc2o1	nt	3	nt	-1	nt
FC(F)(F)c1ccc(/C=N/n2c(COc3ccccc3)n[nH]c2=S)cc1	36	-3	-1	-1	-2
O=S(=O)(N1CCCCC1)n1nnc2cc3ccccc3cc21	nt	-12	nt	-1	nt
C=CCN1[C@@H](CC(C)C)COc2cc(F)ccc2S1(=O)=O	nt	-1	nt	-4	nt
COC(=O)[C@]12C[C@H](CC(=O)NCc3ccc(OC)c(OC)c3)C(=O)N(CCC3=CCCCC3)C1=C[C@H](C(C)(C)C)O[C@@H]2C	nt	11	nt	3	nt
COc1ccc(C(=O)CSc2nnc(-c3cccnc3)n2-c2ccc(C)cc2)cc1	nt	-2	nt	-1	nt
CCC1(CC)C(=O)NN(c2ccccc2)C1=O	-3	-4	27*	-2	-1
O=C(Nc1nnc(CCN2CCOCC2)s1)C1CCCCC1	-1	-5	37*	-5	3
O=C(CN1CCN(Cc2ccccc2)CC1)N/N=C\c1ccccc1[N+](=O)[O-]	nt	-7	nt	0	nt
N#CC1(C#N)C(C(N)=O)C1c1ccccc1 (stereo not given)	1	-9	-54	-2	1
O=C(Cc1cn(Cc2ccccc2)c2ccccc12)Nc1ccc(Nc2cccnc2)c(Br)c1	nt	3	nt	2	nt
COC(=O)[C@]12C[C@H](CC(=O)NCCC(C)C)C(=O)N(CCC3=CCCCC3)C1=C[C@H](C1CCCC1)O[C@@H]2C	nt	6	nt	1	nt
SMILES	A3G deaminase	ADAM10 inh	CendR NRP1 mod	ADAM17 inh	A3A deaminase
O=S1(=O)CC2c3ccccc3CCN2CN1Cc1ccc(F)cc1 (stereo not given)	nt	4	nt	2	nt
CCOc1ccc(C(=O)COC(=O)c2nn(CC)c(=O)c3ccccc23)cc1	-7	-7	19*	-1	-1
COc1ccccc1C1=Nn2c(COc3ccccc3)nnc2SC1	51*	nt	nt	nt	-3
CC(=O)NCCn1ccc2ccccc21	-8	-13	32*	-4	-4
CCn1c(SC(C)C(=O)NC2CCCc3ccccc32)nnc1-c1cccs1 (stereo not given)	-5	-6	34*	-1	-1
Cc1cccc(Oc2ccc(Cl)cc2N)c1	-6	3	29*	1	-2
